TbREL1 primary = TbREL1 inhibition, primary screen; P86926; TbREL1 RNA ligation, FRET fluorescence; inhibition, % at 9.66 µM; hit rate 0.49% among 89,000; AID 1117264;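 active = inhibition above the mean inhibition across all screened compounds plus 3 SD, cut at about 11% in these data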;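 note: 0% = plate median of test wells and 100% = NSC42067 control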
Target sequence (P86926 whole entry, looked up): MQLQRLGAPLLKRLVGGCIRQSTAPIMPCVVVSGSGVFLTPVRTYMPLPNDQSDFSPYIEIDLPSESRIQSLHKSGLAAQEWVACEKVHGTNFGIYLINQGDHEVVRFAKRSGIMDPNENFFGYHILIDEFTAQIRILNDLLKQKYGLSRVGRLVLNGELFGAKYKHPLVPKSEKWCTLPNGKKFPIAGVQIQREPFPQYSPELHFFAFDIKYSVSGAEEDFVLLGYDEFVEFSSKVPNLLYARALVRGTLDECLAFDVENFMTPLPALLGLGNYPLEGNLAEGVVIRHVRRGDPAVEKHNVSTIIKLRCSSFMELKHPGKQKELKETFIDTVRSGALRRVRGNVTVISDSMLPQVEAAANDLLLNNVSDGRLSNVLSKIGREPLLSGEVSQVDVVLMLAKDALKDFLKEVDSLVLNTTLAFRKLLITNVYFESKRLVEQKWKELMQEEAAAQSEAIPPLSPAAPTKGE
TbREL1 conf = TbREL1 inhibition, confirmation. shares compounds with TbREL1 primary. TbREL1 RNA ligation, FRET fluorescence. inhibition, % at 9.66 µM. hit rate 37% among 390. AID 1117282;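 active = mean inhibition across replicates above a set limit taken from the earlier primary screen, cut at about 11% in these data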;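 note: 0% = REL1 with substrate and DMSO and 100% = REL1 plus control inhibitor NSC42067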
* hit, by the source's call. This excerpt belongs to a sample that is enriched for hits.

Results for CCN(CC(=O)Nc1ccccc1C(F)(F)F)C(=O)c1cccc(N2C(=O)CCC2=O)c1 ?
TbREL1 primary: 0.8

What do the screens show for `COc1ccc(-c2cnc(N)n2CC2CCCO2)cc1` (stereo unspecified)?
TbREL1 primary: -0.3

What do the screens show for `CCNc1nc(NCC)nc(SCC(C)=O)n1`?
TbREL1 primary: -1.4

Results for CC(C)C(N)c1csc(NC(=O)Nc2ccccc2C(C)(C)C)n1 (stereo unspecified) ?
TbREL1 primary: 13.3*; TbREL1 conf: 8.6

Results for O=S1(=O)c2c(cccc2N2CCC[C@H]2CO)O[C@H]2CCN1C2 ?
TbREL1 primary: -0.8

Results for COc1ccc(Cn2c(C)nc3c(c(=O)c4ccccc4n3C)c2=O)cc1 ?
TbREL1 primary: 3.2

How did C#CCOCCOCCOCCNc1nc(N2CCOCC2)nc(N2CCN(C(=O)CCCCCCCCCCNC(=O)[C@@H](CCC(=O)O)n3cc(CCCCCN)nn3)CC2)n1 do in these assays?
TbREL1 primary: 1.6

How did Nc1ccc2oc(=O)c3ccccc3c2c1 do in these assays?
TbREL1 primary: -1.9

What do the screens show for `COc1ccc(-c2c(C#Cc3ccc(N(C)C)cc3)c3ccccc3n2C)cc1`?
TbREL1 primary: -5.3

How did NC(Cc1ccc(C(F)(F)F)cc1)c1csc(NC(=O)Nc2ccccc2Cl)n1 (stereo unspecified) do in these assays?
TbREL1 primary: 5.0

What do the screens show for `O=C(NCc1cccc(C(F)(F)F)c1)O[C@H]1CC[C@@]23CCCN2C(=O)CCC[C@H]3C1`?
TbREL1 primary: -5.0

Results for COC(=O)c1cc(NC(=O)C(C)c2ccc(CC(C)C)cc2)ccc1O (stereo unspecified) ?
TbREL1 primary: 0.8

Results for O=C(Cc1ccccc1)NCC(=O)Nc1cccc(Br)c1 ?
TbREL1 primary: -0.1

Results for O=C(c1ccc(Cl)cc1)c1cn[nH]c1-c1ccccc1O ?
TbREL1 primary: -1.8

How did Cc1cc(C(=O)N2CCCC(N3CCN(c4ccccc4C)CC3)C2)n(C)n1 (stereo unspecified) do in these assays?
TbREL1 primary: -1.0

What do the screens show for `CCCCCCCCN1C(=O)[C@H](CC(=O)N2CCC(c3ccccc3)CC2)C[C@@]2(C(=O)OC)CC(C)(C)CC=C12`?
TbREL1 primary: 1.1

What do the screens show for `COCCNc1nc(NCc2cccs2)nc2ccsc12`?
TbREL1 primary: 0.7

How did CCOC(=O)C1(C)CCCCCN1C(=O)c1ccc(C(F)(F)F)nc1C (stereo unspecified) do in these assays?
TbREL1 primary: -3.5

How did CCCCN(C)C(=O)c1ccc(Nc2nc(C(N)Cc3ccc(C(F)(F)F)cc3)cs2)nc1 (stereo unspecified) do in these assays?
TbREL1 primary: 17.4*; TbREL1 conf: 13.0*

Results for COC(=O)C1=C(C)N(Cc2ccccc2C(F)(F)F)C(=NCc2ccc(OC)cc2)NC1c1cccc(F)c1 (stereo unspecified) ?
TbREL1 primary: 14.3*; TbREL1 conf: 19.0*

How did CC1(C)CC(NC(=O)c2cccc(S(=O)(=O)N(Cc3ccccc3)c3ccccc3)c2)CC(C)(C)N1 do in these assays?
TbREL1 primary: 13.4*; TbREL1 conf: 6.3

Results for Cc1[nH]c2ccccc2c1C(=O)COC(=O)Cn1c(C)nc2ccccc21 ?
TbREL1 primary: 1.1

How did COc1ccc(N(C(=O)c2cccnc2)S(=O)(=O)c2ccccc2)cc1 do in these assays?
TbREL1 primary: 2.2

What do the screens show for `Cc1nc2ccccc2n1CC(=O)c1ccc(O)c(O)c1`?
TbREL1 primary: 16.0*; TbREL1 conf: 15.5*

How did CSc1nc2c(c(=O)[nH]1)C(c1ccc(C(F)(F)F)cc1)CC(=O)N2 (stereo unspecified) do in these assays?
TbREL1 primary: 1.1

Results for COc1cccc(CNC(=O)CSCc2cnn(-c3ccccc3)c2-n2cccc2)c1 ?
TbREL1 primary: -3.5

Results for COc1ccc(OC)c(S(=O)(=O)n2c(CN3CCOCC3)nc3ccccc32)c1 ?
TbREL1 primary: 1.7

Results for O=C(/C=C/c1ccco1)Oc1cc(Br)cc(/C=N/NC(=O)c2ccccc2O)c1 ?
TbREL1 primary: 0.1

How did Nc1ccc(S(=O)(=O)c2ccc(N)c(N)c2)cc1 do in these assays?
TbREL1 primary: -4.5

Results for COc1ccc(-c2noc(CCC(=O)O)n2)cc1 ?
TbREL1 primary: 1.2

Results for COC(=O)C1=C(C)N(Cc2ccccc2C(F)(F)F)C(=NCc2ccc3c(c2)OCO3)NC1c1cccc(F)c1 (stereo unspecified) ?
TbREL1 primary: 13.3*; TbREL1 conf: 18.1*

How did C=CC[C@@H](CC(=O)N[C@H](CO)Cc1ccccc1)C(=O)N[C@H](COC(=O)[C@@H](CC=C)Cc1ccc(F)cc1)Cc1ccccc1 do in these assays?
TbREL1 primary: 0.4

How did C#CCOCCOCCOCCNc1nc(N2CCN(C(=O)Cn3cc(CCCN=C(N)N)nn3)CC2)nc(N2CCN(C(=O)[C@H]([C@@H](C)O)n3cc(CCCCN)nn3)CC2)n1 do in these assays?
TbREL1 primary: 2.8

Results for O=C(O)c1ccccc1-c1noc(-c2ccccc2F)n1 ?
TbREL1 primary: 13.5*; TbREL1 conf: 3.9

What do the screens show for `COC(=O)C1=C(C)N(Cc2ccccc2C(F)(F)F)C(=NCc2ccc3c(c2)OCO3)NC1c1cccc(Cl)c1` (stereo unspecified)?
TbREL1 primary: 14.1*; TbREL1 conf: 13.7*

What do the screens show for `O=C(NCCS(=O)(=O)N1CCN(c2ccccc2F)CC1)c1ccc(F)c(F)c1`?
TbREL1 primary: -0.9

What do the screens show for `C#CCOCCOCCOCCNc1nc(N2CCN(C(=O)[C@H]([C@@H](C)CC)n3cc(CCCCN)nn3)CC2)nc(N2CCN(C(=O)[C@H](C)n3cc(CCC(=O)O)nn3)CC2)n1`?
TbREL1 primary: 6.8

How did COc1cc([N+](=O)[O-])cc2cc(C(=O)N3CCN=C3c3ccccc3)c(=O)oc12 do in these assays?
TbREL1 primary: 11.4*; TbREL1 conf: 2.5

How did CCn1c(NC(=O)c2ccc(C)cc2)c2ccccc2nc1=O do in these assays?
TbREL1 primary: -4.1

How did COc1ccccc1NC(=O)O[C@@H]1CC[C@@]23CCCN2C(=O)CCC[C@H]3C1 do in these assays?
TbREL1 primary: -1.8

Results for CCC(=O)Nc1ccc2c(c1)C(=O)c1ccccc1C2=O ?
TbREL1 primary: 13.9*; TbREL1 conf: 2.4

How did COc1ccc(NC(=S)N(CCCN2CCCC2)Cc2cccs2)cc1 do in these assays?
TbREL1 primary: -3.1

What do the screens show for `O=C(O)CCC(=O)CCC(=O)c1ccccc1`?
TbREL1 primary: 7.5

What do the screens show for `Cc1csc(NC(=O)c2ccc(=O)[nH]c2)n1`?
TbREL1 primary: -0.1

How did COC(=O)C1=C(C)N(Cc2ccc(Cl)cc2)C(=S)NC1c1cccc(Br)c1 (stereo unspecified) do in these assays?
TbREL1 primary: -3.1

What do the screens show for `CC(O)c1nc2ccccc2n1C/C=C/c1ccccc1` (stereo unspecified)?
TbREL1 primary: 0.9

How did COc1cc(S(=O)(=O)NC(Cc2c[nH]c3ccccc23)C(=O)O)ccc1NC(C)=O (stereo unspecified) do in these assays?
TbREL1 primary: -1.5

How did Cc1nc2sc3c(O)cc(=O)[nH]c3c2c(C)c1C do in these assays?
TbREL1 primary: 0.0

How did CC(C)CC(NC(=O)OC(C)(C)C)c1cn([C@@H](Cc2cc3ccccc3[nH]2)C(=O)N2CCN(C(=O)OC(C)(C)C)CC2)nn1 (stereo partly specified) do in these assays?
TbREL1 primary: 3.5

What do the screens show for `COCCN(C(=O)c1cc(CN2C(=O)c3ccccc3C2=O)ccc1OC)c1c(N)n(CC(C)C)c(=O)[nH]c1=O`?
TbREL1 primary: 2.1

What do the screens show for `Cc1n[nH]c(=S)n(NC(=O)/C=C/C(=O)Nn2c(=S)[nH]nc(C)c2=O)c1=O`?
TbREL1 primary: 20.2*; TbREL1 conf: 15.4*
